Assay results taken from PubChem BioAssay (NCATS).
Inconclusive results are not listed. The source made the active and inactive calls. Calls follow the shape of the dose curve; as a rule, active = well fitted inhibition curve with a large enough effect; inconclusive = small, poorly fitted or top-dose-only effect; inactive = flat fitted curve, though single readings scatter.

Tests used:
HEK293 = test: Cytotoxic Profiling of Annotated Libraries Using Quantitative High-Throughput Screening (AID 1296008); details: Five cell lines viability, CellTiter-Glo ATP luminescence, 48-72 h; max response: stronger effect = lower value; as to max response: % is scaled to controls: 0 for no effect and ±100 for the full control effect
Summary of the method: (§1)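 Compounds were pin-transferred onto cells and incubated 48 or 72 hr at 37 degree Celsius, 95% humidity. CellTiter-Glo was added, plates sat 10 min at room temperature, then ATP-coupled luminescence was imaged as the viability read-out.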

HaCat = test: as above; details: Five cell lines viability, CellTiter-Glo ATP luminescence, 48-72 h; max response: stronger effect = lower value
Summary of the method: as §1

KB-3-1 = test: as above; details: Five cell lines viability, CellTiter-Glo ATP luminescence, 48-72 h; max response: stronger effect = lower value
Summary of the method: as §1

NIH3T3 = test: as above; details: Five cell lines viability, CellTiter-Glo ATP luminescence, 48-72 h; max response: stronger effect = lower value
Summary of the method: as §1

HEK293T = test: qHTS assay to identify novel small-molecules to repurpose for Merkel cell carcinoma treatment (AID 1296009); details: MCC and control cell lines, CellTiter-Glo viability, 72 h; series mostly up to 44.8 µM
Summary of the method: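 Cells exposed to NPC (8-point) and MIPE (11-point) compound dilutions for 72 hr at 37 degree celsius; viability read by CellTiter-Glo luminescence, normalized to no-cell and DMSO in-plate controls.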
Also: nearly all actives have a fitted effect of over 60% in size.

CC1CCC23COC(=O)C2=CC(O)CC3C1(C)CCC1=CC(=O)OC1O (stereo not given)
inactive: outcome (HEK293) | max response (HaCat) -0.369% | outcome (KB-3-1) | outcome (NIH3T3) | Potency (HEK293T)

O=C1NC(Cc2ccc(O)cc2)C(=O)N2CCCC12 (stereo not given)
inactive: outcome (HEK293) | max response (HaCat) -15.4% | max response (KB-3-1) 8.78% | max response (NIH3T3) -0.188% | Potency (HEK293T)

CC1CCC2C(C(=O)O)=CC3CC(C)(C)CC132 (stereo not given)
inactive: outcome (HEK293) | max response (HaCat) -7.87% | max response (KB-3-1) 3% | outcome (NIH3T3) | Potency (HEK293T)

C[C@@H]1C(=O)O[C@H]2CC34[C@H]5C[C@@H](C(C)(C)C)C36[C@@H](OC(=O)[C@@H]6O)O[C@@]4(C(=O)O5)[C@]21O (stereo not given in full)
inactive: outcome (HEK293) | max response (HaCat) -17.8% | max response (KB-3-1) -3.91% | max response (NIH3T3) 1.08% | Potency (HEK293T)

C/C=C(\C)C(=O)O[C@H]1[C@@H](O[C@]2(COC(=O)CC(C)C)O[C@H](COC(=O)C(C)C)[C@@H](OC(C)=O)[C@@H]2O)O[C@H](COC(C)=O)[C@@H](O)[C@@H]1O
inactive: outcome (HEK293) | max response (HaCat) 0.832% | max response (KB-3-1) 4.8% | max response (NIH3T3) 0.154% | Potency (HEK293T)

N#CCc1ccc(O)cc1O[C@@H]1O[C@H](CO)[C@@H](O)[C@H](O)[C@H]1O
inactive: outcome (HEK293) | max response (HaCat) -21.9% | max response (KB-3-1) -0.902% | outcome (NIH3T3) | Potency (HEK293T)

C[C@@H]1O[C@@H](O[C@H]2[C@H](OC(=O)C34CCC5(C)C(=CCC6C7(C)CC(O)C(O[C@@H]8O[C@H](C(=O)O)[C@@H](O)[C@H](O)[C@H]8O)C(C)(C(=O)O)C7CCC65C)C3CC(C)(C)CC4O)O[C@H](C)[C@@H](O)[C@@H]2O)[C@H](O)[C@@H](O[C@@H]2OC[C@](O)(CO)[C@H]2O[C@@H]2O[C@H](CO)[C@@H](O)[C@H](O)[C@H]2O)[C@H]1O (stereo not given in full)
inactive: outcome (HEK293) | max response (HaCat) -8.41% | outcome (KB-3-1) | outcome (NIH3T3) | outcome (HEK293T) inactive [at 9.27 µM]

C=C1C(O[C@@H]2O[C@H](CO)[C@@H](O)[C@H](O)[C@@H]2O)CC2C(C)(C)C(O)CCC2(C)C1CC/C(C)=C\CO (stereo not given in full)
inactive: outcome (HEK293) | max response (HaCat) -5.23% | outcome (KB-3-1) | max response (NIH3T3) -3.89% | Potency (HEK293T)

CCCn1cnc2c(NCc3ccccc3)nc(N[C@H](CC)CO)nc21
inactive: outcome (HEK293) | max response (HaCat) 0.198% | outcome (KB-3-1) | outcome (NIH3T3) | Potency (HEK293T)

O=C(O)c1cc(O)c2cccc(O)c2c1O[C@@H]1O[C@H](CO)[C@@H](O)[C@H](O)[C@H]1O
inactive: outcome (HEK293) | max response (HaCat) 2.74% | max response (KB-3-1) 4.95% | outcome (NIH3T3) | Potency (HEK293T)

O=C(O)c1cnn(-c2nc3cc(OC(F)(F)F)c(Cl)cc3[nH]2)c1
inactive: outcome (HEK293) | max response (HaCat) 3.71% | max response (KB-3-1) 4.77% | outcome (NIH3T3) | Potency (HEK293T)

COC(=O)[C@]12C(=O)C(C)=C(O)[C@@]1(C)C(C)=CC1[C@@]34CC[C@@H](OC(C)=O)C(C)(C)C3[C@H](C[C@]12C)OC4=O (stereo not given in full)
inactive: outcome (HEK293) | max response (HaCat) -9.29% | max response (KB-3-1) 1.77% | max response (NIH3T3) 4.25% | Potency (HEK293T)

COc1ccccc1-n1c(SCC(=O)Nc2nc3ccc(C)cc3s2)nc2c(c1=O)SCC2
inactive: outcome (HEK293) | max response (HaCat) -3.57% | max response (KB-3-1) 6.25% | max response (NIH3T3) 3.32% | Potency (HEK293T)

CC1(CO)CC[C@]2(C(=O)O[C@@H]3O[C@H](CO)[C@@H](O)[C@H](O)[C@H]3O)CC[C@]3(C)C(=CCC4[C@@]5(C)CC[C@H](O[C@@H]6O[C@H](C(=O)O)[C@@H](O)[C@H](O)[C@H]6O)C(C)(C)C5CC[C@]43C)C2C1 (stereo not given in full)
inactive: outcome (HEK293) | max response (HaCat) 1.75% | outcome (KB-3-1) | outcome (NIH3T3) | outcome (HEK293T) inactive [at 9.27 µM]

CC1CCC2(C(=O)OC3OC(COC4OC(CO)C(O)C(O)C4O)C(O)C(O)C3O)CCC3(C)C(=CCC4C5(C)CCC(O)C(C)(C(=O)O)C5CCC43C)C2C1(C)O (stereo not given)
inactive: outcome (HEK293) | max response (HaCat) -9.13% | max response (KB-3-1) 0.532% | outcome (NIH3T3) | outcome (HEK293T) inactive [at 9.27 µM]

C=C1CC23CCC4[C@@](C)(CCC[C@@]4(C)C(=O)O)C2CCC1C3 (stereo not given in full)
inactive: outcome (HEK293) | max response (HaCat) -11.3% | max response (KB-3-1) 2.07% | max response (NIH3T3) 3.55% | Potency (HEK293T)

Cn1c(=O)cc(N2CCCC(N)C2)n(Cc2ccccc2C#N)c1=O (stereo not given)
inactive: outcome (HEK293) | max response (HaCat) 0.732% | max response (KB-3-1) 8.99% | outcome (NIH3T3) | Potency (HEK293T)

OC1COC(OCC2OC(OCCc3ccccc3)C(O)C(O)C2O)C(O)C1O (stereo not given)
inactive: outcome (HEK293) | max response (HaCat) -7.45% | outcome (KB-3-1) | outcome (NIH3T3) | Potency (HEK293T)

C=Cc1cc(O)cc2nc(-c3ccc(O)c(F)c3)oc12
inactive: outcome (HEK293) | max response (HaCat) -8.75% | outcome (KB-3-1) | outcome (NIH3T3) | Potency (HEK293T)
